# Assay results: PubChem BioAssay (NCATS)
# Inconclusive results are not listed. A call without a number means that no potency is given here. Activity calls are given as the source filed them. Calls come from the whole dose curve; as a rule, active = well fitted curve in the direction sought with a large enough effect; inconclusive = small, poorly fitted or top-dose-only effect, or another doubt; inactive = no such curve, though single readings can be large; an effect the other way counts as inactive or inconclusive.
# Legend:
# [1] = qHTS for differential inhibitors of proliferation of Plasmodium falciparum line W2 (AID 1883); conditions: Potency: Plasmodium falciparum W2 proliferation inhibition;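 note: parasites grown with compound for 72 h before lysis and staining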; note: potency is the fitted concentration of half-maximal effect
# [2] = qHTS for differential inhibitors of proliferation of Plasmodium falciparum line HB3 (AID 1886); conditions: Potency: Plasmodium falciparum HB3 proliferation inhibition;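 note: parasites grown with compound for 72 h before SYBR Green readout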; note: potency is the fitted concentration of half-maximal effect
# [3] = target: DNA repair nuclease/redox regulator APEX1 (Homo sapiens) (UniProt P27695); experiment: qHTS Validation Assay for Inhibitors of the Human Apurinic/apyrimidinic Endonuclease 1 (APE1) (AID 1705;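 note: TAMRA fluorescence gain over two minutes as APE1 cuts a quenched THF abasic duplex; series mostly up to about 57 µM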)
# DNA repair nuclease/redox regulator APEX1 (Homo sapiens), sequence (P27695 whole entry, looked up): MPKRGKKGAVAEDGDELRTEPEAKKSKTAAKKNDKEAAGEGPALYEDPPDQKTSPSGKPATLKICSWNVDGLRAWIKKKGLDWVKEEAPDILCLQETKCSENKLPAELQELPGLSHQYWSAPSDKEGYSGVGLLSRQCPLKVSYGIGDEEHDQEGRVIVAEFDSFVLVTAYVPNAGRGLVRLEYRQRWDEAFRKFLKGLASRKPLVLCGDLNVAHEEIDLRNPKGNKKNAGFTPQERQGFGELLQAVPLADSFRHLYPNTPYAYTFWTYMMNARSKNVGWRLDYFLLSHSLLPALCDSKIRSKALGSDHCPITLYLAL
# Procedure, shortened: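 Read-out: TAMRA fluorescence (525 nm ex, 598 nm em) from cleavage of a quenched THF abasic-site duplex, 50 nM final; activity taken as intensity change between third and first of three reads 60 s apart.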
# [4] = Counterscreen for APE1 Inhibitors: Fluorescent Dye Displacement Validation Assay (AID 1707); note: potency is the fitted concentration of half-maximal effect
# Procedure, shortened: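 Counterscreen flags promiscuous DNA binders: compounds displacing ThO from duplex DNA (abasic THF site, 50 nM) reduce 540 nm emission (480 nm excitation). ThO 250 nM final; Tris-HCl pH 7.5 with NaCl, MgCl2 and Tween-20.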
# [5] = qHTS for differential inhibitors of proliferation of Plasmodium falciparum line 3D7 (AID 1876); note: potency is the fitted concentration of half-maximal effect
# [6] = qHTS for differential inhibitors of proliferation of Plasmodium falciparum line D10 (AID 1877);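 note: parasites grown with compound for 72 h before DNA staining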; note: potency is the fitted concentration of half-maximal effect
# [7] = qHTS for differential inhibitors of proliferation of Plasmodium falciparum line Dd2 (AID 1882); conditions: Potency: Plasmodium falciparum Dd2 proliferation inhibition; note: nearly all actives have a fitted effect of over 65% in size; note: potency is the fitted concentration of half-maximal effect
# Procedure, shortened: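 SYBR Green DNA fluorescence (ex 485, em 535 nm) after overnight lysis quantifies parasite growth; compound exposure lasted 72 h at 37 C on infected red cells at 2.5% hematocrit, 0.3% parasitemia (final). Artemisinin 0.29 uM and vehicle wells define normalization.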
# [8] = target: Endonuclease 4 (Escherichia coli (strain K12)) (UniProt P0A6C1); experiment: Counterscreen for APE1 Inhibitors: qHTS Validation Assay for Inhibitors of Endonuclease IV (AID 1708)
# Procedure, shortened: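 Conditions: 2 nM enzyme, 50 nM TAMRA/BHQ-2 substrate, pH 7.5 Tris buffer with 2 mM MgCl2, RT. Compound preincubation 15 min; readout three fluorescence reads 60 s apart, third-minus-first.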
# [9] = qHTS for differential inhibitors of proliferation of Plasmodium falciparum line 7G8 (AID 1815);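 note: parasite growth measured after three days of incubation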; note: potency is the fitted concentration of half-maximal effect
# [10] = qHTS for differential inhibitors of proliferation of Plasmodium falciparum line GB4 (AID 1816); conditions: Potency: Plasmodium falciparum GB4 proliferation inhibition;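 note: parasite growth measured after 72 h incubation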; note: potency is the fitted concentration of half-maximal effect
SMILES,Potency [1],Potency [2],outcome [3],Potency [4],Potency [5],Potency [6],Potency [7],outcome [8],Potency [9],Potency [10]
CC(C)C(=O)Nc1ccc([N+](=O)[O-])c(C(F)(F)F)c1,12.6 µM (active),14.1 µM (active),,,,,,,,
COC[C@H]1OC(=O)c2coc3c2[C@@]1(C)C1=C(C3=O)C2CCC(=O)[C@@]2(C)C[C@H]1OC(C)=O (stereo partly specified),11.2 µM (active),,inactive,inactive,12.6 µM (active),inactive,11.2 µM (active),,,
Cc1cccc(C)c1NC1=NCCCS1,5.01 µM (active),inactive,inactive,inactive,inactive,inactive,,inactive,7.94 µM (active),14.1 µM (active)
CN1C[C@H](CNC(=O)OCc2ccccc2)C[C@@H]2c3cccc4c3c(cn4C)C[C@H]21,3.98 µM (active),11.2 µM (active),inactive,inactive,2.51 µM (active),11.2 µM (active),10 µM (active),,5.01 µM (active),7.08 µM (active)
CC(CCc1ccccc1)NC(C)C(O)c1ccc(O)cc1 (stereo unspecified),2.51 µM (active),,inactive,inactive,,inactive,5.01 µM (active),,7.94 µM (active),3.16 µM (active)
Cc1nc2n(c(=O)c1CCN1CCC(c3noc4cc(F)ccc34)CC1)CCCC2,10 µM (active),,,,12.6 µM (active),10 µM (active),,,11.2 µM (active),11.2 µM (active)
O=c1[nH]c2ccccc2n1C1CCN(CCCC(c2ccc(F)cc2)c2ccc(F)cc2)CC1,2.82 µM (active),5.62 µM (active),,inactive,3.16 µM (active),7.08 µM (active),10 µM (active),,3.98 µM (active),8.91 µM (active)
N#CC(C#N)=Cc1ccc(O)c(O)c1,12.6 µM (active),,inactive,inactive,,,inactive,inactive,,14.1 µM (active)
O=c1c(O)c(-c2ccc(O)c(O)c2)oc2cc(O)cc(O)c12,4.47 µM (active),2.82 µM (active),,2.51 µM (active),3.55 µM (active),7.08 µM (active),8.91 µM (active),,3.55 µM (active),2.51 µM (active)
NCC1(CC(=O)O)CCCCC1,inactive,inactive,inactive,inactive,inactive,inactive,inactive,inactive,inactive,inactive
NCC(CC(=O)O)c1ccc(Cl)cc1 (stereo unspecified),inactive,inactive,inactive,inactive,inactive,inactive,inactive,inactive,inactive,inactive
CNCCC(Oc1ccc(C(F)(F)F)cc1)c1ccccc1 (stereo unspecified),2.24 µM (active),,inactive,,,10 µM (active),,,,
OCCN1CCN(CCCN2c3ccccc3Sc3ccc(C(F)(F)F)cc32)CC1,1.41 µM (active),4.47 µM (active),,,2.51 µM (active),10 µM (active),10 µM (active),,2.82 µM (active),2.51 µM (active)
NCC(O)c1ccc(O)cc1 (stereo unspecified),inactive,inactive,,inactive,inactive,inactive,inactive,inactive,inactive,inactive
CCCN1CCC[C@@H]2Cc3nc(N)ncc3C[C@H]21,inactive,inactive,inactive,inactive,inactive,inactive,inactive,inactive,inactive,inactive
CN(C)CCC=C1c2ccccc2CCc2ccccc21,3.16 µM (active),14.1 µM (active),,,,8.91 µM (active),,,10 µM (active),7.94 µM (active)
COc1ccccc1N1CCNCC1,,inactive,inactive,inactive,inactive,,inactive,inactive,inactive,
O=C1NCN(c2ccccc2)C12CCN(CC1COc3ccccc3O1)CC2 (stereo unspecified),10 µM (active),,inactive,inactive,,,inactive,,8.91 µM (active),
Fc1ccc(C(OCCN2CCN(CCCc3ccccc3)CC2)c2ccc(F)cc2)cc1,2.82 µM (active),4.47 µM (active),inactive,inactive,7.08 µM (active),12.6 µM (active),7.94 µM (active),,3.98 µM (active),3.98 µM (active)
Cc1ncc(CNC(=O)N(CCCl)N=O)c(N)n1,inactive,inactive,inactive,inactive,inactive,inactive,inactive,inactive,inactive,inactive

SMILES,Potency [1],Potency [2],outcome [3],Potency [4],Potency [5],Potency [6],Potency [7],outcome [8],Potency [9],Potency [10]
c1ccc(C2CC2)c(OCC2=NCCN2)c1,8.91 µM (active),inactive,inactive,inactive,inactive,inactive,,inactive,,12.6 µM (active)
Clc1cccc(N2CCNCC2)c1,6.31 µM (active),inactive,inactive,inactive,inactive,inactive,,inactive,,12.6 µM (active)
CCn1cc(C(=O)O)c(=O)c2ccc(C)nc21,,,inactive,inactive,,,,inactive,,
CNCC(O)c1ccc(O)cc1 (stereo unspecified),inactive,inactive,inactive,inactive,inactive,inactive,inactive,inactive,inactive,inactive
CC[N+](CC)(CC)CC,,,inactive,inactive,11.2 µM (active),11.2 µM (active),inactive,,,
O=c1[nH]c2ccccc2n1CCCN1CCC(n2c(=O)[nH]c3cc(Cl)ccc32)CC1,4.47 µM (active),,inactive,inactive,,14.1 µM (active),8.91 µM (active),inactive,,12.6 µM (active)
NN=C(N)N,inactive,inactive,inactive,inactive,inactive,inactive,inactive,inactive,inactive,inactive
COc1ccc(Cc2nccc3cc(OC)c(OC)cc23)cc1OC,,,inactive,inactive,,,inactive,,inactive,
Nc1ccncc1,inactive,inactive,inactive,inactive,inactive,inactive,inactive,inactive,inactive,inactive
Cc1c(OCC(F)(F)F)ccnc1CS(=O)c1nc2ccccc2[nH]1 (stereo unspecified),10 µM (active),11.2 µM (active),,,11.2 µM (active),12.6 µM (active),,,8.91 µM (active),10 µM (active)
Cc1ccc(S(=O)(=O)N[C@@H](CCCCN)C(=O)CCl)cc1,,inactive,inactive,inactive,,inactive,inactive,inactive,inactive,inactive
CC(=O)[C@H]1CC[C@H]2[C@@H]3CC[C@H]4C[C@H](O)CC[C@]4(C)[C@H]3C(=O)C[C@]12C,,inactive,inactive,inactive,inactive,inactive,inactive,,inactive,inactive
CCC1(C2=NCCN2)Cc2ccccc2O1 (stereo unspecified),3.98 µM (active),inactive,inactive,inactive,inactive,inactive,8.91 µM (active),inactive,,12.6 µM (active)
COc1cc2c(c(OC)c1OC)-c1ccc(OC)c(=O)cc1[C@@H](NC(C)=O)CC2,11.2 µM (active),,,,10 µM (active),,,inactive,11.2 µM (active),
CCCC(C)(COC(N)=O)COC(=O)NC(C)C (stereo unspecified),inactive,inactive,inactive,inactive,inactive,inactive,inactive,inactive,inactive,inactive
c1ccc2c(c1)OCC(C1=NCCN1)O2 (stereo unspecified),12.6 µM (active),,inactive,inactive,,inactive,,inactive,8.91 µM (active),
O=c1[nH]cc(F)c(=O)[nH]1,7.94 µM (active),5.01 µM (active),,,4.47 µM (active),4.47 µM (active),,,7.08 µM (active),7.94 µM (active)
CC(COc1ccccc1)N(CCCl)Cc1ccccc1 (stereo unspecified),2.51 µM (active),,,,,,,,7.94 µM (active),
C=C(C)[C@H]1Cc2c(ccc3c2O[C@@H]2COc4cc(OC)c(OC)cc4[C@@H]2C3=O)O1,8.91 µM (active),,inactive,inactive,,,inactive,inactive,11.2 µM (active),12.6 µM (active)
